# Assay outcomes: PubChem BioAssay, National Center for Advancing Translational Sciences (NCATS)
# FMDV antiviral = blocks foot and mouth disease virus. Potency, µM (doses to about 57.9 µM), without a hit: at the highest dose activity change, negative = inhibition, usual class: inhibitors. FMDV antiviral cell-based qHTS. actives 1.2% (n = 410,000); calls by dose curve; tested in HEK293T cells; further: read-out not given here; potency means the concentration at half of the fitted maximal effect; nearly all actives have a fitted effect of over 45% in size
# LASV entry inh = blocks Lassa virus binding to or entry into cells; Lassa virus pseudotype entry inhibition, cell reporter; Potency, µM (titrated, usually from 37.9 µM), inactives show at the highest dose activity change, negative = inhibition, hits mostly inhibitors; actives 1.2% (n = 300,000); AID 540256; calls by dose curve; tested in HEK293 cells; further: potency means the concentration at half of the fitted maximal effect; nearly all actives have a fitted effect of over 50% in size
# HCV inh = HCV inhibition; actives 3.4% (n = 340,000); Huh7.5.1 HCVcc-Cre infection, luciferase reporter, 44 h; Potency, µM (doses to about 41.8 µM), inactives show top-dose activity change, negative = inhibition, hits mostly inhibitors; active means well fitted inhibition curve with a large enough effect; inconclusive means small, poorly fitted or top-dose-only effect, or another doubt; inactive means no such curve, though single readings can be large or run the other way; further: potency means the concentration at half of the fitted maximal effect
#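 Cells (1,000/well) were plated 4 h before compound, then infected with HCVcc-Cre virus (~0.5 moi). After 44 h further culture, infection was read as luciferase luminescence following a 15 min substrate incubation at room temperature.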
# Marburg entry inh = Marburg virus entry inhibition. actives 1.8% (n = 300,000). Marburg virus pseudotyped entry inhibition, cell reporter. Potency, µM (titrated, usually from 37.8 µM), for the others: at the highest dose activity change, negative = inhibition, usual class: inhibitors. AID 540276; calls by dose curve; tested in HEK293 cells; further: potency means the concentration at half of the fitted maximal effect
# HCMV antiviral = human cytomegalovirus inhibition | HFF cells, HCMV-luciferase reporter, 72 h; active compounds read low | activity change, negative = inhibition, % at 57.5 µM | actives 4.5% (n = 410,000); in the data active means activity change below about -60%; inconclusive means no clear call, values can overlap the other calls; inactive means above about -39%
#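 Screen run at 2 compound doses on HFFs infected with reporter HCMV, MOI 1 PFU/cell. Luciferase activity from cell lysates at 72 h post infection gave inhibition relative to buffer-only and Salinomycin wells.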
# The depositor's hits bear a star; ? = inconclusive; / = no result given; [ ] = remark or other dose. Hits are enriched below; roughly 7.9% of the tested compounds scored in any of these assays. On the % scale 0 is the no-effect control and ±100 the full control effect.
SMILES,FMDV antiviral,LASV entry inh,HCV inh,Marburg entry inh,HCMV antiviral
CN(Cc1ccccc1)CC(O)COc1ccc(CNCCc2ccncc2)cc1 (stereo not drawn),-5%,/,13µM*,/,-21
Cc1cccc(C)c1Nc1sc(C(=O)c2ccccc2)c(N)c1C(=O)Nc1ccc(F)cc1,-8%,9%[46.1 µM],/,/,0
O=C(Cn1cnc2cc([N+](=O)[O-])ccc2c1=O)NCCc1ccc(Cl)cc1,-5%,-3%,14µM*,-4%,21
CCOc1ccc(C(=O)Nc2ccc(-c3nc4cc(C)ccc4o3)cc2)cc1,21%,1%[46.1 µM],/,/,-3
O=c1c2ccccc2[nH]c(=S)n1CCCN1CCN(c2ccccc2)CC1,-30%,?,-21%,?,-67*
O=C(N[C@@H]1c2ccccc2C2(CCN(C(=O)c3ccc4c(c3)OCCO4)CC2)[C@H]1O)c1cccnc1,-1%,/,/,/,/
CN(C)c1ccc(N=Nc2ccccc2C(=O)OCC(=O)N(C)C2CCCCC2)cc1,11%,?,12%,?,34
CCCCNC(=S)N(C)/N=C/c1c(F)cccc1F,-3%,-19%,?,3%,-90*
COc1ccc(CNC(=O)c2cccc3c(-c4cccc(C(N)=O)c4)coc23)cc1OC,7.9µM*,/,/,/,-94*
CCCCN1CC(COCc2ccccc2)Oc2cccc(Oc3ccc(C(C)C)cc3)c2S1(=O)=O (stereo not drawn),9%,-3%[46.1 µM],-5%,/,-5
O=C(O)COc1cccc(-c2ocnc2-c2nc(-c3ccccc3)c(-c3ccccc3)o2)c1,-14%,/,/,/,/
COc1ccc(/C(N)=N/OC(=O)Cc2cccs2)cc1OC,35%,0%,?,?,3
Cn1c(=O)oc2cc(S(=O)(=O)N3CCCC(C(=O)NC4CCCc5ccccc54)C3)ccc21 (stereo not drawn),-25%,/,-14%,/,-90*
Cc1ccc(C(=O)C[n+]2cc(Br)cc(Br)c2)cc1,4%,-2%[46.1 µM],-10%,?,27
CCCN(CC(=O)Nc1ccccc1C)C(=O)C1CC(=O)N(c2ccccc2OCC)C1 (stereo not drawn),1%,-18%,15%,-1%[46.1 µM],-29
COC[C@H]1O[C@H](c2ccccc2)C=C[C@H]1OCc1cccc(Br)c1,/,/,/,-15%[14.2 µM],/
O=C1NC(Cc2ccccc2)c2nc3ccc(Br)cc3c(=O)n2-c2cc(Cl)ccc21 (stereo not drawn),/,/,23%,/,-8
Cc1cc(C(=O)Nc2ccc3ccccc3c2)oc1C,-2%,?,11µM*,?,58
CCOC(=O)[C@]12Cc3c(cc(OC)c(OC)c3OC)[C@H]1N(C1CCCCC1)C(=O)c1ccccc12,8.9µM*,/,/,/,-102*
CCOC(=O)N1CCN(Cc2ccccn2)CC1,-25%,3%,0%,15%,-27
COc1ccc(C(=O)/C=C/c2ccc(OC)c(Cn3nnc4ccccc43)c2)cc1,13µM*,?,-25%,?,?
C[C@@H]1CN([C@H](C)CO)C(=O)CCCn2nncc2CO[C@@H]1CN(C)C(=O)Nc1ccc2c(c1)OCO2,-20%,/,/,/,-9
Cc1ccc(CNC(=O)CCc2cn(Cc3ccc(C)cc3)c3ccccc23)cc1,-12%,0%[46.1 µM],/,/,6
Nc1ccc2c(c1)C(=O)c1ccc(Cl)cc1-2,3%,-2%[46.1 µM],?,-10%[46.1 µM],16
Cc1ccc(NC(=O)Cn2ccsc2=N)cc1S(=O)(=O)N(C)C,16%,-4%[46.1 µM],-15%,-24%[46.1 µM],-37
SMILES,FMDV antiviral,LASV entry inh,HCV inh,Marburg entry inh,HCMV antiviral
COc1ccc(C(=O)O/N=C(\N)c2ccccc2Cl)cc1OC,20%,4.5µM*,10µM*,11µM*,52
CCc1cc(C(=O)NC2CCCc3c2cnn3-c2ccc(F)cc2F)no1 (stereo not drawn),?,/,/,/,-71*
COc1cccc(CNC(=O)c2cccc(-n3c(C)nc4cccnc43)c2C)c1,-23%,-16%[46.1 µM],/,/,?
Cc1ccc(NC(=O)Cc2nc(COC(=O)Cc3cccc(C(F)(F)F)c3)cs2)cc1,45%,6%,8%,8%,15
COc1ccc(C(C#N)=C2C=CC(=NO)C=C2)cc1,10%,?,?,?,-24
COc1ccc([N+](=O)[O-])cc1NC1CCCCC1,-28%,?,11µM*,-2%,-15
CCOc1ccc(C(=O)NCC(=O)NCCSc2ccc(Br)cc2)cc1OCC,-27%,-16%,-9%,?,29
O=C(Nc1ccc2nc(SCC(=O)N3CCOCC3)sc2c1)c1ccc(Cl)cc1,20µM*,?,/,?,-74*
c1ccc(-c2cccc(-c3ccccc3)n2)cc1,54%,/,-1%,/,-65*
O=C(Nc1ccc(Oc2cccnc2)cc1)C1CCN(Cc2ccccc2F)CC1,?,-23%,?,-30%,-31
CC(C)(C)OC(=O)NCc1ccc(CNC(=O)c2[nH]cnc2C(=O)Nc2ccccc2F)cc1,20µM*,/,/,/,-32
CCC(=O)N1CC(=O)N2[C@H](C1)[C@@H](c1ccc(Br)cc1)[C@@H]2CO,/,/,/,/,18
CC(=O)Nc1ccc2nc(SCCOc3ccccc3Cl)sc2c1,10%,-12%[46.1 µM],/,?,-80*
O=C(Nc1ccc2nc(C3CC3)n(Cc3ccc(F)cc3)c(=O)c2c1)c1ccco1,-20%,?,22µM*,-29%,-69*
Cc1cc(C)c(NC(=O)Cc2csc(C)n2)c(Cl)c1,5%,?,/,-5%[46.1 µM],-61*
COC(=O)c1c(-c2ccccc2)noc1C,3%,7%,19%,1%[46.1 µM],-76*
O=[N+]([O-])c1ccc(N2CCCCC2)cc1SCCO,-10%,/,-24%,/,-13
O=C(NCc1ccco1)c1ccc2c(c1)C(=O)c1ccccc1-2,68%,23µM*,?,?,18
C=CCc1cccc(/C=N/NC(=O)CNc2cccc3ccccc23)c1O,-14%,?,?,-2%,-23
N#Cc1ccc(-c2ccc(OCC(=O)Nc3cccnc3)cc2)cc1,?,-14%,?,?,-69*
COc1ccc([N+](=O)[O-])cc1NC(=O)Cc1ccc(C)cc1,-19%,5%,-13%,?,18
CCc1ccc(Nc2n[n+](-c3ccccc3)c(-c3ccc(N(CC)CC)cc3)s2)cc1,?,/,11µM*,/,-93*
COc1ccc(N/C=C/C(=O)c2ccc(OC)c(OC)c2)cc1,49%,-17%,-10%,-3%[46.1 µM],?
CCOC(=O)c1c2c(n(C)c1C)C(=O)C(=O)c1ccc(Br)cc1-2,8.9µM*,?,?,?,-97*
CCOC(=O)N1CCN(c2ncc3c(n2)CC(c2ccc(OC)c(OC)c2)CC3=O)CC1 (stereo not drawn),14µM*,-3%[46.1 µM],/,-17%[46.1 µM],-9
CCn1c(-c2nonc2N)nc2cnc(Oc3cccc(NC(=O)c4ccc(OCCN5CCOCC5)cc4)c3)cc21,/,20µM*,/,/,/
